Most compounds without a hit are left out; they make up all but 1.5% or so of the library.
Six1-Eya2 blk – qHTS Assay for Inhibitors of the Six1/Eya2 Interaction. AlphaScreen GST-Six1/His-Eya2 binding, biochemical; active compounds read low. actives 0.56% (n = 360,000). Homeobox protein SIX1 (Homo sapiens) + Protein phosphatase EYA2 (Homo sapiens), …. activity change, % (no concentration beside the values); in the data active = activity change below about -65%; inconclusive = mostly about -30% to -63%
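Homogeneous AlphaScreen proximity assay pairing GST-Six1 with His-tagged Eya2 (added as 5X mix: 250 nM and 500 nM) in 50 mM Tris pH 8.0, 300 mM NaCl, 1 mM TCEP. Glutathione donor and nickel acceptor beads; 1 h, 37 °C, dark.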
rTrxR1 inhibitor – qHTS Assay for Inhibitors of Mammalian Selenoprotein Thioredoxin Reductase 1 (TrxR1): qHTS; Thioredoxin reductase 1, cytoplasmic (Rattus norvegicus), O89049; recombinant rTrxR1, NADPH fluorescence consumption, selenite substrate; Potency, µM (top dose mostly 114 µM), without a hit: top-dose activity change, negative = inhibition, hits mostly inhibitors; actives 1% (n = 390,000); AID 588453, 2011; also: potency is read from the fitted curve at half-maximal effect; nearly all actives have a fitted effect of over 65% in size
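Rat TrxR1 (90 nM in the dispensed reagent) was pre-reduced with 400 uM NADPH for 5 min at room temperature, then incubated with compound for 15 min. After 400 uM selenite was added, NADPH fluorescence (Ex 340/Em 450 nm) was followed for 8 min.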
GALK inh – qHTS Assay for Inhibitors of Human Galactokinase (GALK); P51570; Purified GALK, Kinase-Glo residual ATP luminescence; Potency, µM (highest dose often 57.5 µM), for the others: at the top dose activity change, negative = inhibition, usual class: inhibitors; actives 0.007% (n = 270,000); also: potency is read from the fitted curve at half-maximal effect
Target sequence (P51570 whole entry, looked up): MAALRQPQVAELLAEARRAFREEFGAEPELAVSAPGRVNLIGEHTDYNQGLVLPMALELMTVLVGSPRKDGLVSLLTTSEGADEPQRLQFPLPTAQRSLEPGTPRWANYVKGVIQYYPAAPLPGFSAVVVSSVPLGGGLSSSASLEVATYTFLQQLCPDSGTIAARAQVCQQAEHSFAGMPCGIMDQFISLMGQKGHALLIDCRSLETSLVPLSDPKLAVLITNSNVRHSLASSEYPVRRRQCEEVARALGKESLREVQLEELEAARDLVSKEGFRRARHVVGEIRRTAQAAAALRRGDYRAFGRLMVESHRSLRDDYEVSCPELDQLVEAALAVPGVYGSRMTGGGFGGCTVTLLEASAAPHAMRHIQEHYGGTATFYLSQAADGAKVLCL
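Kinase-Glo Plus luminescence measured ATP left after a 1 h room-temperature reaction. The reaction used 5 nM GALK, 100 uM galactose and 35 uM ATP at pH 8.0 (20 mM HEPES, 5 mM MgCl2, 60 mM NaCl, 1 mM DTT, 0.01% BSA).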
TrxR1 substrate – qHTS Assay for Substrates of Mammalian Selenoprotein Thioredoxin Reductase 1 (TrxR1): qHTS; Thioredoxin reductase 1, cytoplasmic (Rattus norvegicus), O89049; purified TrxR1 substrate turnover, NADPH consumption readout; Potency, µM (series often up to 114 µM), without a hit: at the top dose activity change, negative = substrate turnover; actives 0.01% (n = 390,000); AID 588456, 2011; also: potency is read from the fitted curve at half-maximal effect; nearly all actives have a fitted effect of over 50% in size
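Rat TrxR1, dispensed at 90 nM, was prereduced with 400 uM NADPH (final) for 5 min at ~22 deg C, then incubated with compound 15 min before 400 uM selenite. A first-read NADPH fluorescence drop versus no-compound background flagged substrates.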
CtBP-E1A inh – qHTS Assay for Inhibitors of the CtBP/E1A Interaction; AlphaScreen GST-E1A/His-CtBP binding, 1536-well; active compounds read low; activity change, % (test concentration not listed); actives 0.49% (n = 340,000); in the data active = activity change below about -65%; inconclusive = mostly about -30% to -63%
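Homogeneous bead-based format: GST-tagged E1A captured on glutathione donor beads, His-tagged CtBP on nickel acceptor beads; compounds precede bead addition by 2 h at 37 °C.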
Eya2 phos inh – qHTS Assay for Inhibitors of the Phosphatase Activity of Eya2. recombinant Eya2, OMFP fluorescence dephosphorylation (OMFP is methylfluorescein phosphate). Potency, µM (top dose mostly 76.9 µM), without a hit: at the top dose activity, negative = inhibition, hits mostly inhibitors. actives 0.006% (n = 330,000). AID 488837, 2010; also: potency is read from the fitted curve at half-maximal effect
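Eya2 protein (added as 0.2 uM solution) was preincubated with compound for 10 min at ambient temperature in 50 mM HEPES pH 7.5, 50 mM NaCl, 5 uM MgCl2, 0.05% BSA, 1 mM DTT. OMFP (added at 50 uM) then reacted 10 min; fluorescence read at 485/525 nm.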
Active calls of the source: *; ? = inconclusive; nt = no result shown; ! = repeats disagree; [ ] = dose if it differs, or a comment. Unless noted, calls follow the shape of the dose curve; as a rule, active = well fitted curve in the direction sought with a large enough effect; inconclusive = small, poorly fitted or top-dose-only effect, or another doubt; inactive = no such curve, though single readings can be large; an effect the other way counts as inactive or inconclusive. % is scaled to controls: 0 for no effect and ±100 for the full control effect.

SMILES | Six1-Eya2 blk | rTrxR1 inhibitor | GALK inh | TrxR1 substrate | CtBP-E1A inh | Eya2 phos inh
Cc1nnc(N/N=C/c2c(Cl)cccc2Cl)n1N | 12 | 13%[57.1 µM] | -3% | -20%[57.1 µM] | 3 | 9%
O=C(CNC(=O)c1ccccc1Br)N/N=C/c1ccccc1O | -65* | 21%[57.1 µM] | -2% | 6% | ? | -10%
COc1ccc(CNC(=O)C(c2ccncc2)N(C(=O)Cc2cccs2)c2ccccc2)cc1 (stereo not given) | 13 | 9%[57.1 µM] | 1% | 8%[57.1 µM] | 1 | -2%
O=C(CSc1cccc2cccnc12)N/N=C/c1ccc(O)cc1 | ? | 12% | -1% | 2% | -9 | -6%
CNc1ccc(Br)cc(C(=O)/C=C/c2cc(OC)ccc2OC)c1=O | -3 | 35µM* | -3% | 6% | -2 | -21%
O=C1CCCC(O)=C1C(C#Cc1ccccc1)C1=C(O)CCCC1=O | 1 | 10µM* | 1% | -15% | -11 | 4%
O=C(O)c1cc(/C=C/C(=O)c2cc(F)ccc2O)c2c(c1)COCO2 | -6 | 45µM* | nt | -11% | nt | -4%
COc1ccc(OC)c(/C=C2\C=Cc3ccccc32)c1 | nt | 5.6µM* | nt | 5% | nt | nt
COc1cc2cc(CN(Cc3nnnn3Cc3ccco3)C3CCCCC3)c(=O)[nH]c2cc1OC | -14 | 11µM* | 1% | 24% | -11 | -2%
COc1ccc(C2Nc3ccccc3C(=O)N2Cc2ccco2)cc1 (stereo not given) | nt | 2% | nt | 153% | nt | nt
COC(=O)C1=C(O)/C(=C\c2cc(C)n(-c3ccccc3C)c2C)N=C1C | -12 | -26% | 2% | -7% | 3 | 0%
Cc1c(C)c2c(OCC(=O)N3CCC[C@H]3C(=O)O)cc3c(c2oc1=O)CCC(C)(C)O3 | -85* | 61% | nt | 737%[57.1 µM] | ? | 2%
COc1cccc(NS(=O)(=O)c2ccc(NC(C)=O)cc2)c1 | 3 | 8% | 0% | 4% | 4 | 9%
C/C(=N\Nc1nnc(C)c(=O)[nH]1)C(=O)O | -89* | 18% | 3% | 10% | -87* | -10%
Cc1nc(Nc2ccc(C(=O)O)cc2)nc(Nc2ccc(C(=O)O)cc2)c1[N+](=O)[O-] | -75* | -4% | -16% | -12% | nt | 10%
Cc1ccc(C(=O)N2CCC(C(=O)c3ccc(F)cc3)CC2)cc1 | 14 | 18%[2.29 µM] | nt | 4%[2.29 µM] | nt | nt
O=C(Nc1ccc2nc3n(c(=O)c2c1)CCCC3)c1cccc([N+](=O)[O-])c1 | -66* | -15% | -4% | 9% | 0 | 5%
Cn1ccnc1C(=O)Cc1ccc([N+](=O)[O-])cc1 | 2 | 12%[11.4 µM] | nt | -6% | -85* | nt
Cc1ccc(-c2nn(CC(=O)NC3CCCCC3)c3c2cnc2ccc(F)cc23)cc1C | nt | 26%[57.1 µM] | nt | 2%[57.1 µM] | nt | nt
O=C(N/N=C/C=C\c1ccco1)c1ccccn1 | -88* | ? | -3% | 3%[57.1 µM] | 10 | -12%
O=C(N/N=C/c1cccc([N+](=O)[O-])c1O)C(O)(c1ccccc1)c1ccccc1 | -22 | 3% | 0% | -6% | nt | -21%
C/C(=N\Nc1ncnc2sc(C)c(C)c12)c1ccccn1 | -73* | -5% | -1% | -8% | -94* | 8%
CCCNS(=O)(=O)c1ccc2nc(NC(=O)c3ccc(F)cc3)sc2c1 | nt | -18%[57.1 µM] | nt | -4%[57.1 µM] | nt | nt
O=C(NNc1c2ccccc2nc2ccccc12)c1cccc(O)c1 | -65* | -20% | 0% | -10% | -77* | -23%
CCOC(=O)c1cnc2ccc(C(=O)OC)cc2c1NCCN1CCOCC1 | 3 | 45µM* | 10% | 7% | 11 | 5%
SMILES | Six1-Eya2 blk | rTrxR1 inhibitor | GALK inh | TrxR1 substrate | CtBP-E1A inh | Eya2 phos inh
O=C(N/N=C/c1cc(Cl)cc(Cl)c1O)c1ccncc1 | -92* | 10% | 6% | -5% | nt | 17%
O=C1CC(c2ccco2)Sc2nc3ccccc3n21 (stereo not given) | -2 | 13µM* | 0% | 3% | -10 | 1%
CCOC(=O)c1cc(-c2ccccc2)n(CCC(=O)Nc2nc3c(C)cccc3s2)c1C | nt | 30%[57.1 µM] | nt | 2%[57.1 µM] | nt | nt
COc1ccccc1-c1ccc(/C=C2\C=CC(=O)O2)o1 | 54 | 14µM* | -3% | 2%[57.1 µM] | 57 | ?
COc1coc(C(O)CN)cc1=O (stereo not given) | -16 | 35% | 2% | 8% | -24 | 7%
O=C(Cn1cncn1)N/N=C/c1ccccc1O | -85* | -4% | nt | 4% | -94* | -10%
CN(C)C(=O)c1ccc(S(=O)(=O)NCc2ccccc2Cl)s1 | nt | 7%[57.1 µM] | nt | -4%[57.1 µM] | nt | nt
O=C(O)/C=C/C(=O)Nc1ccccc1C(=O)Nc1ccccc1 | 9 | 40µM* | 0% | -2% | 3 | 24%
CCOc1ccccc1NC(=O)c1c(C)cc(C)nc1SCC(=O)c1cccc(OC)c1 | nt | 15% | nt | -5% | nt | nt
COc1ccc(/C=C2\N=C(C)OC2=O)cc1OC | 5 | 40µM* | -3% | -15% | -4 | -4%
Cc1ccc(S(=O)(=O)CCC(=O)Nc2nc(-c3ccncc3)cs2)cc1 | -5 | 7% | 0% | 0% | nt | 5%
CC(=O)/C=C/n1c(=S)oc2ccccc21 | -3 | 3.2µM* | 0% | -3%[57.1 µM] | 0 | 4%
O=C(/C=C/c1ccco1)NCC1(c2ccccc2)CCCC1 | -10 | ? | -3% | -7% | 7 | -1%
O=C(CN1C(=O)NC2(CCCCC2)C1=O)Oc1ccc2ccc(=O)oc2c1 | 3 | 50µM* | nt | 379% | 1 | -16%
Cc1ccccc1CNCCCSc1nnnn1C | nt | 14% | nt | -3% | nt | nt
Cc1cc(C(=O)c2ccccc2)c(NC(=O)CCl)s1 | 3 | 20µM* | -1% | -7% | 5 | -2%

Screening data from PubChem.
